Cruzain noTriton – cruzain (T. cruzi) inhibition without detergent | purified cruzain, Z-FR-AMC fluorescence, no detergent | Potency, µM, inactives show max response, negative = inhibition, hits mostly inhibitors | 2.3% of 200,000 active;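 also: plate controls were enzyme without inhibitor for no effect and buffer without enzyme for full effect; nearly all actives have a fitted effect of over 40% in size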
Target sequence (P25779 123-467 limits assumed): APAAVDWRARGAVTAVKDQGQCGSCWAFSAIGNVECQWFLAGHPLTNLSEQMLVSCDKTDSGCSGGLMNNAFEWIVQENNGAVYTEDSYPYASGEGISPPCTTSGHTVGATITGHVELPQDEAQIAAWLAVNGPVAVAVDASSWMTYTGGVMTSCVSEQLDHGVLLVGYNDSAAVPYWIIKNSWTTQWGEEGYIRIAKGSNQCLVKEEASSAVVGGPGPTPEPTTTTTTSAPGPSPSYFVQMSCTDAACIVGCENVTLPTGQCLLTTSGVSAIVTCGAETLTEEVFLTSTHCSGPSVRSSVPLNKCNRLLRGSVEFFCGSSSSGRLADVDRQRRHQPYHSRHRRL
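Purified cruzain at 1.5 nM, pre-incubated 15 min with compound at room temperature in 100 mM sodium acetate pH 5.5, 5 mM DTT, 0.00005% Triton X-100. Reaction started with 2 uM Z-FR-AMC; AMC fluorescence increase over 60 s gives rate.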
Cruzain Triton – blocks cruzain activity in presence of Triton detergent; P25779; purified cruzain, Z-FR-AMC fluorescence, 0.01% Triton; Potency, µM, inactives show max response, negative = inhibition, actives largely listed as inhibitors; 0.43% of 200,000 active;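 also: plate controls were neutral wells for no effect and buffer without enzyme for full effect; nearly all actives have a fitted effect of over 40% in size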
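Cruzain (1.5 nM) preincubated 15 min at RT with compound in 100 mM sodium acetate pH 5.5, 5 mM DTT, 0.01% Triton X-100. Reaction started with 2 uM Z-FR-AMC; AMC fluorescence (ex 360/em 450 nm) change over 60 s gave rate.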
NS1 inh – blocks influenza NS1 protein function | Potency, µM (titrated, usually from 46.1 µM), for inactives: top-dose activity, positive = more growth | 0.4% of 270,000 active | AID 2326; calls by dose curve; also: actives are rising curves; nearly all actives have a fitted effect of over 50% in size
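Read-out: OD600 growth recovery of NS1-expressing budding yeast. Cells grown overnight at 30C in -URA glucose medium, washed, resuspended and diluted 1:100 in 2% galactose assay medium, pH 6.0. Same strain lacking NS1 served as positive control.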
Active calls of the source: *; ? = inconclusive; · = no result given. The entries come from a sample that favours hits as a whole. Unless noted, calls follow the shape of the dose curve; as a rule, active = well fitted curve in the direction sought with a large enough effect; inconclusive = small, poorly fitted or top-dose-only effect, or another doubt; inactive = no such curve, though single readings can be large; an effect the other way counts as inactive or inconclusive. Potency is read from the fitted curve at half-maximal effect.

SMILES	Cruzain noTriton	Cruzain Triton	NS1 inh
CCC1CSC(Nc2ccc(C(=O)/C=C/c3ccc(OC)c(OC)c3)cc2)=N1 (stereo not given)	?	?	-33.6%
COc1ccc(-c2nsc3c(SCC(=O)Nc4cc(C)ccc4C)ncnc23)cc1	?	6.1%	-0.9%
COc1ccc(C2c3c(ccc4ccccc34)Oc3ncn4nc(Cc5ccccc5)nc4c32)cc1OC (stereo not given)	?	-1.6%	-0.5%
CCC1(c2ccccc2)NC(=O)N(CC(=O)N(C)CC(=O)Nc2c(C)cccc2C)C1=O (stereo not given)	·	·	1.9%
CCOC(=O)CSc1ccc2ccccc2n1	·	·	-5.8%
COc1ccc2nc(NC(=O)c3cc(=O)c4cc(C)cc(C)c4o3)sc2c1	-4.7%	-3.8%	·
Cc1oc2ccc(O)cc2c1C(=O)OC(C)C	-3.6%	-8.3%	0.4%
CC(C)[C@H](NC(=O)OCc1ccccc1)C(=O)OCC(=O)Nc1c(F)cccc1F	?	14.1µM*	-31.1%
CC(/C=N\N1CCN(c2ccc(Cl)cc2)CC1)=C\c1ccccc1	7.94µM*	-6.3%	8.2%
CCC(SC1=N/C(=C/c2ccccc2)C(=O)N1c1ccccc1)C(=O)Nc1cc(C)on1 (stereo not given)	31.6µM*	-1.3%	-8.6%
O=C(CSc1nc2ccccc2o1)Nc1nc2ccc(Br)cc2s1	10µM*	1.0%	10.3%
Cc1cc(C(=O)CSc2nn3c(=O)c(C(C)(C)C)nnc3s2)c(C)n1-c1ccc(F)cc1	12.6µM*	1.6%	26.6%
Nc1c(C(=O)O)sc2nc(-c3ccccc3)cc(-c3ccc(Cl)cc3)c12	·	·	5.1%
COc1cccc2c1C(=O)CC2NC(=O)C(F)(F)F (stereo not given)	6.8%	0.8%	-0.2%
Cc1ccc(NCC(=O)N/N=C\C(Br)=C\c2ccccc2)cc1	12.6µM*	1.6%	-9.1%
CCc1ccccc1NC(=O)c1cc(S(=O)(=O)NCCc2ccc(OC)c(OC)c2)ccc1F	18.5%	3.2%	·
O=C(CCN1CCc2ccccc2CC1)c1ccc2c(c1)OCCO2	15.8µM*	?	-213.2%
Cc1cc(C(C)c2ccccc2)c(O)c(CN2CCOCC2)c1C (stereo not given)	21.8%	-7.3%	-41.0%
CC1(OC(=O)C2CCCC2)C(=O)C=C2C=C(c3ccsc3)N(Cc3ccco3)C=C2C1=O (stereo not given)	·	·	3.2%
CCN(CC)C(=O)CSc1nc(N)c(-c2ccccc2)c(=O)[nH]1	·	·	3.2%
CCCN(C(=O)c1cc2c(s1)-c1c(C)cccc1OC2)c1ccc(OCC)cc1	-1.7%	-0.7%	·
CC1CCCC(NC(=O)COC(=O)Cc2ccc(Br)cc2)C1C (stereo not given)	·	·	3.0%
O=C(CSc1oc(-c2ccccc2)nc1S(=O)(=O)c1ccc(Cl)cc1)c1ccccc1	?	-7.9%	·
O=C(NCc1ccco1)c1sc2cc(Cl)ccc2c1Cl	25.1µM*	?	-8.2%
CN1CCN(C(=O)CCN2C(=O)/C(=C\c3ccc(Cl)cc3)SC2=S)CC1	·	·	-6.0%
SMILES	Cruzain noTriton	Cruzain Triton	NS1 inh
CCc1nn(-c2cc(Oc3ccccc3)nc(-c3ccccc3)n2)c(N)c1C#N	3.16µM*	-6.0%	7.0%
COC(=O)c1c(NC(=O)CSc2nnnn2-c2ccccc2)sc2c1CCC(C(C)(C)C)C2 (stereo not given)	6.31µM*	-2.0%	14.1%
Cc1ccc(Cn2ccc(NC(=O)c3cc(-c4ccc(F)cc4)on3)n2)cc1	20µM*	7.6%	11.0%
CCN(CC)CCN1CNC(=S)N(c2ccccc2OC)C1	·	·	4.8%
COC(c1ccccc1)(c1ccccc1)C(Oc1nccc(C)n1)C(=O)O (stereo not given)	·	·	27.6%
COc1ccc(OC)c(C2=NNC(=NCc3ccc4c(c3)OCO4)SC2)c1	12.6µM*	-8.4%	13.9%
c1ccc(CCN=C2CCCc3c2[nH]c2ccccc32)cc1	·	·	3.0%
Cc1cccc(OCC(=O)N2CCc3ccccc3C2)c1	·	·	-14.5%
O=C1CN2CCN(CC2)CC(=O)Nc2ccc(cc2)S(=O)(=O)c2ccc(cc2)NC(=O)CN2CCN(CC2)CC(=O)Nc2ccc(cc2)S(=O)(=O)c2ccc(cc2)N1	3.16µM*	3.16µM*	24.7%
COC(=O)[C@@H]1Cc2c([nH]c3ccccc23)C(C)N1C(=O)c1ccccc1 (stereo not given in full)	·	·	2.2%

Assay outcomes deposited in PubChem BioAssay by National Center for Advancing Translational Sciences (NCATS).
